RecA splice inh = inhibitors of M. tuberculosis RecA intein splicing; cell-free RecA intein splicing, fluorescence; inhibition, % (concentration not given with the values); 290,000 compounds, 0.75% hits; in the data active = inhibition above about 30%
GDH-TPI counter = counter-screen for M. tuberculosis FBA inhibitors: GDH-TPI coupled enzymes | GDH-TPI coupled enzyme counterscreen, NADH absorbance | inhibition, % at 4.8 µM | 360,000 compounds, 1.2% hits; in the data active = inhibition above about 30%
PrPC TRFRET = cell surface PrPC inhibition, primary TR-FRET screen; TR-FRET read-out; inhibition, % at 13.8 µM; 370,000 compounds, 0.43% hits; in the data active = inhibition above about 24%
BJeLR viability = kills HRASV12-expressing BJeLR cells | inhibition, % (test concentration not listed) | 300,000 compounds, 0.17% hits | AID 1554 | BJeLR (HRASV12) viability, CellTiter-Glo ATP luminescence, 48 h; in the data active = inhibition above about 50%
FBA Mtb inh = inhibits M. tuberculosis FBA enzyme; P9WQA3; purified M. tuberculosis FBA, fluorescence read-out; inhibition, % at 1 µM; 360,000 compounds, 2.3% hits; AID 588726; in the data active = inhibition above about 27%
Target sequence (P9WQA3 whole entry, looked up): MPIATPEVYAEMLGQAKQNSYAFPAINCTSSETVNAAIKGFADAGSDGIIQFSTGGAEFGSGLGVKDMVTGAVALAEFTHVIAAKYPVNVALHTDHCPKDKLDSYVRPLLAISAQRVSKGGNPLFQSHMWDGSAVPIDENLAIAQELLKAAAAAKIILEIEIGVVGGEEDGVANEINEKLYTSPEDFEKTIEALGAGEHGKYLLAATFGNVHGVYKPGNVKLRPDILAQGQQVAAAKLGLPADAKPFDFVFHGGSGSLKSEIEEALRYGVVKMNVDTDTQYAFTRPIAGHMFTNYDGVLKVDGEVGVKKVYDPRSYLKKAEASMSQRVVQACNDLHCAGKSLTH
GFP chromophore = counter-screen: blocks GFP chromophore formation; AID 434968; shares compounds with RecA splice inh; 2,100 compounds, 83% hits; cell-free GFP chromophore formation, fluorescence; EC50, µM; call rule not given here
Large screens that a line does not name were inactive (follow-up assays come after a bar, where shown). Rows were chosen to be rich in hits. Some 4.2% of all compounds tested hit in one or more screens of this group.

Cc1nc(Nc2ccc(O)cc2)c2c3c(sc2n1)CCCC3	RecA splice inh 30 (no result: PrPC TRFRET) | GFP chromophore inactive
CC(C)(c1ccc(O)cc1)c1ccc(O)cc1	none
Cc1ccccc1OCCCN1CCC(C(O)(c2ccccc2)c2ccccc2)CC1	none (no result: RecA splice inh, GDH-TPI counter, BJeLR viability, FBA Mtb inh)
CCCCCc1c2c(cc(O)c1C(=O)O)OC(=O)c1cc(C(=O)CCCC)c(OC)cc1O2	none (no result: RecA splice inh, BJeLR viability)
CC(=O)NC(c1ccc(Cl)cc1)c1c(O)ccc2ccc(O)cc12 (stereo not given)	RecA splice inh 59 | GFP chromophore 12
CC(C)CNC(=O)CC1Oc2ccccc2NC1=O (stereo not given)	none (no result: RecA splice inh, GDH-TPI counter, BJeLR viability, FBA Mtb inh)
COC(=O)[C@]12C[C@H](CC(=O)N3CCOCC3)C(=O)N(Cc3ccc4c(c3)OCO4)C1=C[C@H](C(C)C)O[C@@H]2C1CC1	none (no result: RecA splice inh, GDH-TPI counter, BJeLR viability, FBA Mtb inh)
Cc1ccc(C(=O)C2C(c3ccc(-c4ccccc4[N+](=O)[O-])o3)NC(=O)NC2(O)C(F)(F)F)cc1 (stereo not given)	RecA splice inh 83 | GFP chromophore 22
COc1ccc(/C=C/C(=O)c2ccccc2)cc1COc1ccc(F)cc1	RecA splice inh 41 | GFP chromophore inactive
O=C(CSc1nnc(-c2ccccn2)n1Cc1ccco1)Nc1ccc(Oc2ccccc2)cc1	none (no result: RecA splice inh, GDH-TPI counter, BJeLR viability, FBA Mtb inh)
Cc1cccc(Cn2cc(CN3CC(N(C)CCCOC(=O)c4cc5ccccc5o4)CS3(=O)=O)nn2)c1 (stereo not given)	none (no result: RecA splice inh, GDH-TPI counter, BJeLR viability, FBA Mtb inh)
CCOc1ccc(S(=O)(=O)Nc2cc(SCC(=O)O)c(O)c3ccccc23)cc1	RecA splice inh 96 | GFP chromophore 8.9
CCC1(C)Cc2ccccc2-c2nc(SC)[nH]c(=O)c21 (stereo not given)	none
COc1ccc(-n2nc3cc(C)c(NC(=O)c4cccnc4)cc3n2)cc1	none
CCc1ccc(S(=O)(=O)Nc2cc(SCC(=O)O)c(O)c3ccccc23)cc1	RecA splice inh 94 | GFP chromophore 0.7
CC(C)=CCC1=C(OCC(=O)O)C(=O)c2ccccc2C1=O	RecA splice inh 62.6 | GFP chromophore 12
Cc1ccccc1Cn1cc(CN2[C@@H](Cc3ccccc3)COc3cc(Br)ccc3S2(=O)=O)nn1	none (no result: RecA splice inh, GDH-TPI counter, BJeLR viability, FBA Mtb inh)
CCC(CNc1cc(OC)cc2cccnc12)NC1CCCCC1 (stereo not given)	RecA splice inh 67 | GFP chromophore 25
CCCCC(=O)Nc1ccc(C(=O)NCCN2CCOCC2)cc1	none
CN(CCO)c1cc(Sc2nc3ccccc3s2)c2nonc2c1[N+](=O)[O-]	RecA splice inh 94 | GFP chromophore 1.4
O=C1CC(CSc2ccc(Cl)cc2)=NN1	RecA splice inh 90.9 | GFP chromophore 8.78
CC(C)c1cc(C(C)C)c(S(=O)(=O)N2CCCC(C(=O)NCc3cccs3)C2)c(C(C)C)c1 (stereo not given)	none (no result: RecA splice inh, GDH-TPI counter, BJeLR viability, FBA Mtb inh)
CCOc1ccc(NC(=O)C(c2ccccn2)N(C(=O)CCl)c2ccc(F)cc2)cc1 (stereo not given)	RecA splice inh 66.4 (no result: PrPC TRFRET) | GFP chromophore 15.1
Cc1ccc(C)c(NC(=O)CSc2n[nH]c(-c3ccccn3)n2)c1	RecA splice inh 51 | GFP chromophore inactive
CCOCCCNC(=O)c1cn2c3c(ccc(Cl)c3c1=O)OC(C)C2 (stereo not given)	none
Cc1c(CC(=O)NCCCC(=O)O)c(=O)oc2cc3oc4c(c3cc12)CCCC4	none
CSc1nnc(NC(=O)c2nc(S(=O)(=O)Cc3cccc(C)c3)ncc2Cl)s1	RecA splice inh 81 | GFP chromophore 18
O=C1NC(c2ccc(-c3ccccc3[N+](=O)[O-])o2)C(C(=O)c2ccccc2)C(O)(C(F)(F)F)N1 (stereo not given)	none
Cc1c(NC(=S)N/N=C/C=C/c2ccc([N+](=O)[O-])cc2)c(=O)n(-c2ccccc2)n1C	GDH-TPI counter 32
Cc1ccccc1Cn1cc(CN2[C@H](CC(C)C)COc3cc(Br)ccc3S2(=O)=O)nn1	none (no result: RecA splice inh, GDH-TPI counter, BJeLR viability, FBA Mtb inh)
COc1ccc(/C=C/C(=O)Nc2ccccc2C(F)(F)F)cc1	none
Cc1ccc(C)c(Sc2ccc(NC(=O)CCN3C(=O)NC4(CCCC4)C3=O)cc2)c1	none (no result: RecA splice inh, BJeLR viability)
CCN(CC)C(=O)CSc1nnc2nnc3cc(OC)ccc3n12	RecA splice inh 31.0 | GFP chromophore inactive
COc1ccc(C2CC(=O)C(c3ccc(Br)cc3)=CN2Cc2ccccc2)cc1 (stereo not given)	none (no result: RecA splice inh, GDH-TPI counter, BJeLR viability, FBA Mtb inh)
O=C1C(=O)c2ccccc2C(O)=C1CCCCl	RecA splice inh 60 (no result: PrPC TRFRET) | GFP chromophore 12
CCCCNC(=O)C[C@@H]1C(=O)N(Cc2ccc(OC)cc2)/C2=C/CCCCC[C@@]21C(=O)OCC	none (no result: RecA splice inh, GDH-TPI counter, BJeLR viability, FBA Mtb inh)
O=C(O)c1ccccc1Nc1cc(Cl)c2nonc2c1[N+](=O)[O-]	RecA splice inh 89.6 | GFP chromophore 2.64
CCOC(=O)Nc1ccc2c(CN(C)Cc3ccc(F)cc3)cc(=O)oc2c1	none
Cc1ccc(S(=O)(=O)Oc2ccc(C(c3c(C)[nH][nH]c3=O)c3c(C)[nH][nH]c3=O)cc2)cc1	RecA splice inh 97 (no result: PrPC TRFRET) | GFP chromophore inactive
C[C@@H]1CC=C[C@H]2[C@H]1C(=O)N(Cc1ccccc1)[C@H]2c1ccc(C(F)(F)F)cc1	RecA splice inh 36.5 | GFP chromophore inactive
COC(=O)c1ccccc1NC(=S)NC(NC(=O)c1ccco1)C(Cl)(Cl)Cl (stereo not given)	none (no result: PrPC TRFRET)
Cc1[nH]nc2c1C1(CCC3(CC1)OCCO3)C(C#N)=C(N)O2	RecA splice inh 74 | GFP chromophore inactive
COc1ccc(C(=O)Nc2ccc(O)c3ccccc23)cc1	RecA splice inh 98 | GFP chromophore 0.22
NC(=O)C(=O)N/N=C/c1c[nH]c2ccc(Br)cc12	none (no result: RecA splice inh)
Nc1ccc(/C=C/C(=O)c2cccs2)cc1	none
COc1ccc(C(=O)n2nnc3ccccc32)cc1OC	none (no result: RecA splice inh, BJeLR viability)
Cc1nc2ccccc2c2c1C(=O)N(Cc1cccnc1)C2=O	RecA splice inh 53.7 | GFP chromophore 0.815
CN(C)c1ccc2nsnc2c1[N+](=O)[O-]	RecA splice inh 32 | GFP chromophore inactive
COc1ccccc1CN1Cc2ccccc2Oc2ccccc2S1(=O)=O	none (no result: RecA splice inh, GDH-TPI counter, BJeLR viability, FBA Mtb inh)
Cc1ccc(NC(=O)CSc2ncc(-c3ccccc3)n2C(=O)c2ccccc2)cc1	RecA splice inh 54.3 | GFP chromophore 1.22
CC(C)(C)OC(=O)/C=C/[C@@H](CCCCl)Sc1ccc(C(C)(C)C)cc1	none (no result: RecA splice inh, GDH-TPI counter, BJeLR viability, FBA Mtb inh)
C[C@H](CO)N1C[C@H](C)[C@@H](CN(C)C(=O)Nc2ccnc(N3CCOCC3)c2)OCc2cn(nn2)CCCC1=O	none (no result: RecA splice inh, GDH-TPI counter, BJeLR viability, FBA Mtb inh)
COc1ccc(/C=C2\CCn3c2nc2cc(C(=O)O)ccc2c3=O)cc1OC	none
Cc1ccc2[nH]c3c(c2c1)CN(C(=O)CN1CCSCC1)CC3	RecA splice inh 61.3 (no result: GDH-TPI counter, FBA Mtb inh) | GFP chromophore 0.191
Clc1ccc(-c2nnc(Sc3nc4ccccc4o3)c3ccccc23)cc1	RecA splice inh 57 | GFP chromophore 0.62
O=c1[nH]c(Sc2ccc([N+](=O)[O-])cc2[N+](=O)[O-])nc2ccccc12	RecA splice inh 34 | GFP chromophore 31
CC(C)(C)c1ccc(-c2nnc(SCC(=O)Nc3ccc4cn[nH]c4c3)n2-c2ccc(Cl)cc2)cc1	none (no result: RecA splice inh, GDH-TPI counter, BJeLR viability, FBA Mtb inh)
CC(=O)N(c1ccccc1)C(C)c1nc(C#N)c(C#N)nc1C (stereo not given)	RecA splice inh 62.1 | GFP chromophore 38.5
Cc1[nH][nH]c(=O)c1C(c1ccc(-c2ccc(Cl)c(Cl)c2)o1)c1c(C)[nH][nH]c1=O	RecA splice inh 97 | GFP chromophore 0.66
COc1ccccc1C(=O)NC1CCCCN(Cc2cccc(F)c2)C1=O (stereo not given)	none (no result: RecA splice inh, GDH-TPI counter, BJeLR viability, FBA Mtb inh)
O=c1[nH]c(Nc2ccc(F)cc2)cc2ccccc12	RecA splice inh 65 | GFP chromophore 1.6
O=C(Nc1ccc(Cl)cc1)OC1CCC12CCC(c1ccccc1)CC2 (stereo not given)	none (no result: RecA splice inh, GDH-TPI counter, BJeLR viability, FBA Mtb inh)
COc1ccc(C(=O)N/N=C\c2coc3ccc(Cl)cc3c2=O)cc1	RecA splice inh 37 | GFP chromophore 38
